SMILES strings stand for the structures. Values without a mark were called inactive. Active and inactive are the calls of the source. No rule for the calls is given here.

The test is described as follows: C difficile toxins, biochemical counterscreen, UDPG substrate absence, confirmatory dose response (AID 720650). To be noted: series mostly up to 19.5 µM.
As for `Oc1ccc(/C=N/Nc2nc(N3CCCC3)nc(N3CCCC3)n2)cc1O`, the AC50 result was “inactive”. The entry for `O=C(c1ccccc1F)N1CCN(c2ccc([N+](=O)[O-])c3cccnc23)CC1` is “inactive”. As for `CC(C)(C)N1[C@@H](CC(=O)O)c2cc(C(F)(F)F)ccc2S1(=O)=O`, the entry is “inactive”. The entry for `CCOC(=O)c1ccc2ncc(-c3ccccc3)nc2c1` is “inactive”; for `CCCCn1c(CN2CCN(C(=O)c3ccco3)CC2)nc2c1c(=O)n(C)c(=O)n2C` it is “inactive”. With `CCOC(=O)c1c(C)[nH]c(C)c1C(=O)COC(=O)/C=C/c1ccco1`, the AC50 is greater than 39 µM.

In the case of `CCCNC(=O)C1CC(=O)N(c2ccc(OCC)cc2)C1` (centres undefined), the AC50 entry is “inactive”. The entry for `Cc1ccc(-c2cc(C(=O)OC3CCOC3=O)c3ccccc3n2)c(C)c1` (centres undefined) is “inactive”; for `CCCNC(=O)N1CC[C@@H]2[C@@H](CO)N(C)c3ccc(-c4ccc(F)cc4)cc3[C@@H]21` it is 4.27 µM (active); for `CN(C)c1ccc(C(=S)N2CCN(C(=S)Nc3ccc(Cl)cc3)CC2)cc1` it is “inactive”. As for `Cc1cscc1-c1nc(NCC2CC2)nc2ccsc12`, the entry is “inactive”. The entry for `O=C(COc1cccc(C(F)(F)F)c1)N1CCN(c2ccc(O)cc2)CC1` is “inactive”; for `O=C(N/N=C/c1ccc(O)cc1)NC12CC3CC(CC(C3)C1)C2` it is 11.2 µM (active); for `Cc1ccc(C(=O)Nc2scc(-c3ccccc3)c2C(=O)O)cc1` it is 9.56 µM (active). For `CN(CCN1CCOCC1)C(=O)CC1C(=O)NCCN1Cc1ccccc1C(F)(F)F` (centres undefined), the AC50 result was “inactive”. The entry for `Cc1ccc(C)c2sc(NC(=O)c3ccc(N4C(=O)CCC4=O)cc3)nc12` is “inactive”; for `NS(=O)(=O)c1ccc(NC(=S)NCc2ccc3c(c2)OCO3)cc1` it is greater than 39 µM. As for `CCC(=O)N1CC[C@@H]2[C@@H](CO)N(C)c3ccc(-c4ccccc4)cc3[C@@H]21`, the figure is 6.31 µM (active); as for `CCOC(=O)c1cc([N+](=O)[O-])sc1N`, “inactive”; as for `Cc1ccc(S(=O)(=O)/N=C(/Nc2cccc(O)c2)c2ccccc2)cc1`, “inactive”. As for `O=C(C[C@H]1CC[C@@H]2[C@H](COC[C@@H](O)CN2C(=O)c2ccccn2)O1)NC1CCC1`, the entry is “inactive”. `Oc1ccc(/C=N/n2cc(-c3ccccc3)[nH]c2=S)cc1`: the AC50 was 6.42 µM (active).

Regarding `O=C(NCc1cccnc1)c1cc(C2CCCCN2S(=O)(=O)c2cccc3cccnc23)on1` (centres undefined), the AC50 result is “inactive”. As for `Nc1ccc2c(c1)[nH]c(=O)c1cc(N)ccc12`, the figure is 13 µM (active); as for `CC(C)NC(=O)N1CC[C@@H]2[C@@H](CO)N(C)c3ccc(-c4ccc(F)cc4)cc3[C@@H]21`, 4.11 µM (active).

For the compound `Cn1c(-c2ccc(F)c(F)c2)cc2onc(-c3ccccc3)c2c1=O`, the AC50 result is “inactive”. As for `COc1cc(/C=C2\SC(=S)N(NC(=O)c3cccc(O)c3)C2=O)ccc1O`, the entry is “inactive”.

Turning to `CC(=O)NC(Cc1ccccc1)C(=O)Oc1ccc2ccccc2c1` (centres undefined), the AC50 result is “inactive”.

For `O=C1c2c(O)ccc(O)c2C(=O)c2c(NCCNCCO)ccc(NCCNCCO)c21`, the AC50 was 17.5 µM (active).

For the compound `Cc1cc(C)c(NS(=O)(=O)c2cccc3cccnc23)c(C)c1`, the AC50 result is “inactive”. The figure for `CCn1c(C)nc2cc(C(=O)N/N=C/c3ccc(O)cc3)ccc21` is 15.1 µM (active). As for `Cc1ccc(NNC(=O)c2ccno2)cc1C`, the figure is 0.302 µM (active).

Regarding `Nc1ccc2nc(-c3cccs3)[nH]c2c1`, the AC50 is 11 µM (active). The entry for `C[C@@H]1C=C[C@](Cc2ccccc2)(C(=O)NCC2CC2)N1C(=O)c1ccccc1` is “inactive”; for `CN1CCN(C(CNC(=O)c2ccc(Br)o2)c2ccc(F)cc2)CC1` (centres undefined) it is “inactive”; for `Cc1cc(C)c2nc(C)cc(N/N=C/c3ccc(O)cc3)c2c1` it is 12.1 µM (active).

As for `COc1cc(/C=C/C(=O)OCC(=O)NC(=O)NC(C)C)ccc1O`, the AC50 result was “inactive”. As for `COc1cc(/C=N/NC(=O)c2nnn(-c3nonc3N)c2C(C)C)ccc1O`, the entry is “inactive”; as for `CCCCCCCN1C(N(C)C)=NC[C@@H]1Cc1ccccc1`, “inactive”.

Values taken from PubChem BioAssay AID720650 (Broad Institute, 2013).
